Assay outcomes deposited in PubChem BioAssay by National Center for Advancing Translational Sciences (NCATS).
TRPV1 potentiator – human TRPV1 potentiation; Q8NER1; TRPV1-expressing cells, Fluo-8 calcium influx, capsaicin EC20 potentiation; potentiation, % at 8.33 µM; 320,000 tested, 0.02% active; in the data active = potentiation above about 80%; inconclusive = between about 30% and that limit; note: 0% is about no effect
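Cells expressing TRPV1 were dye-loaded with Fluo-8 and read kinetically: 10 s baseline, 3 min after compound (agonist portion), then 2 min after EC20 capsaicin (allosteric enhancer portion). Calcium-bound dye fluorescence at 480/520 nm.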
ClpP mod – qHTS Assay for Activators of ClpP; ATP-dependent Clp protease proteolytic subunit (Bacillus subtilis (strain 168)), P80244; 340,000 tested, 1.9% active; Potency, µM (series often up to 57.5 µM), without a hit: at the top dose activity change, negative = active; purified B. subtilis ClpP, FRET peptide cleavage, 20 min; active = well fitted falling curve with a large enough effect; inconclusive = small, poorly fitted or top-dose-only effect; inactive = no such curve, though single readings can be large or run the other way; note: potency is the fitted concentration of half-maximal effect; the source files actives as falling curves though it sought activators and does not explain the sign; nearly all actives have a fitted effect of over 65% in size
Target sequence (P80244 whole entry, looked up): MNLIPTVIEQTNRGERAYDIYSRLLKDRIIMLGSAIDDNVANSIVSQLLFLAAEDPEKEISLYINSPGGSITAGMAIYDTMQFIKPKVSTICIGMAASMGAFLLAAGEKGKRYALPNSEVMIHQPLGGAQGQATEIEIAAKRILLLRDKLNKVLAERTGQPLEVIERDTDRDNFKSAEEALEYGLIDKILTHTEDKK
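FRET quenching reversal measured ClpP activation: 10 microg/mL B. subtilis ClpP at pH 8 with the FRET-FV decapeptide, read at 430 nm after 320 nm excitation. The 20-min minus 0-min signal was scaled between DMSO/no-enzyme wells and ADEP (5.8 microM final).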
hERG WT inh – KCNH2 (human, wildtype) channel inhibition; Q12809; U2OS, BacMam KCNH2, thallium flux FluxOr; active compounds read low; activity change, % at 1.84 µM; 340,000 tested, 0.37% active;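 active = maximum activity change below -70%; inconclusive = maximum activity change between -70% and -50%; inactive = maximum activity change above -50%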; note: % is set by controls: 0 for no effect and ±100 for the full control effect
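U2OS cells were transduced with wild-type KCNH2 virus (2.03 x 10^8 / mL) for 4 h at room temperature, then cultured overnight at 37 C. Thallium flux was read with FluxOr dye. Rate constants were normalized to DMSO controls.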
KCNH2 3.1 block – blocks the human KCNH2 3.1 channel isoform; activity change, % (tested at about 1.8 µM); 340,000 tested, 0.95% active; AID 720553; U2OS KCNH2 3.1, thallium flux FluxOr; active compounds read low;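 active = maximum activity change below -70%; inconclusive = maximum activity change from -70% to -50%; inactive = maximum activity change above -50%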;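 note: thallium influx rate constant from kinetic fluorescence after stimulation buffer; % is set by controls: 0 for no effect and ±100 for the full control effect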
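Thallium flux read-out: FluxOr dye with Red40 quencher in HBSS/HEPES, 45 min at RT. Rate constants from kinetic reads were normalized to positive and negative DMSO controls. Cells: U2OS virally expressing the 3.1 isoform.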
TRPV1 ag – agonists of human vanilloid receptor 1 (TRPV1); AID 540275; TRPV1-expressing cells, Fluo-8 calcium influx, agonist mode; activation, % at 8.33 µM; 320,000 tested, 0.19% active; in the data active = activation above about 80%; inconclusive = between about 30% and that limit; note: 0% is about no effect
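Fluo-8 calcium influx in TRPV1-expressing cells, kinetic read (ex 480/em 520 nm). Compound added and read 3 min for agonist activity, followed by capsaicin at EC20 final and 2 min further read for enhancement.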
p53 reactivation – re-activators of mutant p53; H1299 p53-A138V BP100-luciferase reporter, luminescence, 24 h; Potency, µM (titrated, usually from 92.2 µM), without a hit: at the highest dose activity change, positive = activation, hits mostly activators; 320,000 tested, 0.063% active; AID 504706; active = well fitted activation curve with a large enough effect; inconclusive = small, poorly fitted or top-dose-only effect; inactive = no such curve, though single readings can be large or run the other way; note: potency is the fitted concentration of half-maximal effect; % of control where 0% means no effect; nearly all actives have a fitted effect of over 45% in size
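H1299 (p53-null), stable ts p53-A138V + BP100-Luc; 1000 cells/well, Opti-MEM/10% FBS; cpd 4 pt, 1:5; 24 h, 37 deg C, 5% CO2; detection reagent 10 min RT; luminescence.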
* hit, by the source's call; ? = inconclusive; / = no result shown. Sampled rows, rich in hits. Any-hit rate of the full collection: about 2.6%.

SMILES | TRPV1 potentiator | ClpP mod | hERG WT inh | KCNH2 3.1 block | TRPV1 ag | p53 reactivation
C=CCSc1nnc(-c2cc3c(-c4ccccc4)nn(C)c3s2)n1C | -6 | 28µM* | 7 | -15 | 15 | 5%
O=C(NCc1ccccc1)c1onc(CSc2ccc(F)cc2)c1C(=O)NCCCN1CCOCC1 | 21 | 1% | ? | -81* | 5 | -9%
O=C(NC1CCC(O)CC1)c1ccc(-c2ccc(Cl)cc2)o1 (configuration not stated) | -5 | 25µM* | -17 | -10 | 24 | 18%
O=C(NCC1CCCO1)c1[nH]c(C(F)(F)F)nc1-c1ccccc1 (configuration not stated) | / | -2% | / | / | / | /
CCOC(=O)c1cccc(NC(=O)Cn2c(CC(=O)N3CCCC3)nc3ccccc32)c1 | 0 | / | / | / | -1 | -6%
CCC(C(=O)OCC(=O)Nc1ccc(OC)cc1OC)c1ccccc1 (configuration not stated) | 4 | / | 1 | -5 | 15 | 15%
Fc1ccc(Nc2c3c(nc4ccccc24)CCC3)cc1 | -20 | -2% | 3 | -91* | ? | 2%
CC1CCN2c3ccccc3CC3(C(=O)OC(C)(C)OC3=O)C2C1 (configuration not stated) | / | 4% | / | / | / | /
Cc1cc(OCC(=O)NNC(=O)c2ccncc2)cc(C)c1Cl | -23 | 0% | -2 | 4 | 27 | -9%
CCc1nc(Nc2cccc(OC)c2)c2oc3ccccc3c2n1 | 0 | 1% | -10 | 12 | 81* | 2%
COCCn1c(N)c(S(=O)(=O)c2cccs2)c2nc3ccccc3nc21 | ? | 32% | -5 | 6 | 3 | -7%
COc1cccc(NC(=O)c2csc3c2CCCCC3)c1 | / | -3% | / | / | / | /
CCCn1c(SCC(=O)N2CCN(c3ccccc3)CC2)nc2ccccc2c1=O | / | -2% | 1 | 2 | / | -19%
CC(C)N(Cc1nnc(-c2ccc(Cl)cc2)o1)C(=O)c1cc2ccccc2o1 | -9 | -8% | -1 | -91* | 19 | 4%
O=S(=O)(c1cccc(-c2cn3cc(Cl)ccc3n2)c1)N1CCOCC1 | -3 | 28µM* | 16 | -8 | 18 | -12%
COc1ccc(-n2nc3ccc(NS(C)(=O)=O)cc3n2)cc1Cl | -8 | 28µM* | -9 | -20 | 1 | 16%
Cc1ccc(-c2c(NC(=O)C(C)C)n(C)c3ccccc3c2=O)cc1 | -8 | -3% | -39 | 5 | 0 | 0%
CN1CCN(CCOc2ccc(Cc3ccccc3)cc2)CC1 | 3 | / | 33 | 7 | -2 | /
Cc1cccc(S(=O)(=O)N2CCN(c3nc(-c4cccs4)nc4ccccc34)CC2)c1 | / | -8% | / | / | / | /
Cc1cc(NC(=O)c2cc(Cl)ccc2Cl)ccc1-c1cc2ccccc2oc1=O | / | 11µM* | / | / | / | /
C[C@H](CO)N1C[C@H](C)[C@@H](CN(C)C(=O)NC2CCCCC2)Oc2ccc(NC(=O)C3CC3)cc2C1=O | / | -2% | -9 | 15 | / | /
CC(=O)N1N=C(c2ccc(Br)cc2)CC1c1cn(C)c2ccccc12 (configuration not stated) | 6 | 28µM* | -1 | -4 | -1 | -6%
Cc1ccc(C)c(CNc2ccc(S(=O)(=O)N3CCCCC3)cc2)c1 | 14 | -17% | -155* | -100* | 3 | 20%
COc1ccccc1Cc1nnnn1CC(=O)O | 7 | -1% | 0 | -92* | 6 | -6%
CCCCC[C@H](C)N1C[C@H](COCc2ccccc2)Oc2cc(N3CC[C@@H](N(C)C)C3)ccc2S1(=O)=O | / | -29% | / | / | / | /
SMILES | TRPV1 potentiator | ClpP mod | hERG WT inh | KCNH2 3.1 block | TRPV1 ag | p53 reactivation
CCOc1ccc(-c2nc(CSCC(=O)NCCN3CCOCC3)c(C)o2)cc1 | -2 | 32µM* | -9 | -6 | -6 | -6%
CC(C)(C)c1cc(C(=O)N/N=C/c2ccc(O)cc2)n(-c2ccccc2)n1 | -14 | 32µM* | 2 | 10 | ? | 2%
COC(=O)C1=C(C)NC(C)=C(C(=O)OC)C1c1ccc(OC(=O)c2ccco2)cc1 | -2 | 18µM* | 2 | -10 | 0 | -22%
O=C(c1cnn(-c2ccc(F)cc2)c1-n1cccc1)N1CCN(c2cccc(Cl)c2)CC1 | / | -1% | / | / | / | /
CCOC(=O)c1cc2c(=O)n3cccc(C)c3nc2n(Cc2ccco2)c1=NC(=O)c1cccnc1 | 14 | 14µM* | 1 | 0 | 10 | -1%
COC(=O)c1ccc(-c2nc(CN3CCC(C(=O)N4CCOCC4)CC3)c(C)o2)cc1 | ? | 7.9µM* | -1 | 10 | 0 | 2%
CC(C)C(=O)Nc1nnc(SCC(=O)NCC2CCCO2)s1 (configuration not stated) | 6 | / | -6 | -85* | -6 | -1%
CC(C)CCOCC(=O)Oc1ccccc1C(=O)O | 0 | 28µM* | 2 | -2 | 1 | -3%
O=C(Cn1c(=O)n(Cc2ccc(C(=O)NCc3ccc4c(c3)OCO4)cc2)c(=O)c2ccccc21)Nc1ccccc1F | / | 4% | / | / | / | /
Cc1cccc(Oc2ncnc3oc(-c4ccccc4)cc23)c1C | -2 | 28µM* | -5 | -4 | 4 | -4%
Cc1ccccc1C(=O)Nc1c(C(=O)N(CCN(C)C)Cc2ccco2)oc2ccccc12 | -21 | -4% | -92* | -84* | 19 | 5%
CCOc1ccc(CCN2C(=S)N([C@@H](Cc3ccc(O)cc3)CN3CCCC3CN3C(=S)NC[C@@H]3Cc3ccc(O)cc3)C[C@@H]2CC(C)C)cc1 (some centres not stated) | / | -1% | -80* | -28 | / | /
O=C1NC(c2ccc(O)cc2)Nc2ccccc21 (configuration not stated) | ? | ? | -9 | 4 | -2 | /
COc1ccc2[nH]c(=O)c(-c3nnn(-c4ccc(Cl)nc4)n3)cc2c1 | / | -6% | -2 | -99* | / | /
Cc1ccc(-n2c(COCC(=O)O)nc3cccnc32)cc1 | / | -12% | / | / | / | /
NS(=O)(=O)c1ccc(CCNCc2cc(Cl)ccc2OCc2ccccc2)cc1 | -12 | / | 4 | -37 | 9 | /
CN(C(=O)COC(=O)C1CSC2(C)CCC(=O)N12)c1ccccc1 (configuration not stated) | 10 | 28µM* | 3 | 13 | -5 | 1%
CCOC(=O)NN1C(=O)c2ccccc2NC1c1ccc(OC)cc1 (configuration not stated) | -3 | 32µM* | -16 | 6 | 0 | 0%
CN(C(=O)COC(=O)c1ccc2ccccc2n1)c1ccccc1 | / | 10µM* | -2 | 7 | / | 3%
O=C(O)C1Cc2[nH]cnc2C(c2cccc([N+](=O)[O-])c2)N1 (configuration not stated) | 22 | 1% | -5 | 0 | -1 | -1%
COc1ccc(/C=C/C(=O)NCCCN2CCCCCC2)cc1 | 19 | -9% | 13 | -4 | 1 | 0%
Cc1cccc(-c2nnc(-c3ccc(N)cc3)o2)c1 | 7 | 28µM* | -6 | 0 | -2 | ?
Cc1c(-c2ccc(Br)cc2)nc2ccccn12 | -9 | 25µM* | 10 | 9 | 11 | ?
